Bioassay records as filed in PubChem BioAssay.
HCMV inh – blocks human cytomegalovirus replication. 410,000 tested, 4.5% active. HFF cells, HCMV-luciferase reporter, 72 h; active compounds read low. activity change, negative = inhibition, % at 57.5 µM; in the data active means activity change below about -60%; inconclusive means no clear call, values can overlap the other calls; inactive means above about -39%
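After 16 h attachment at 37C, HFF cells received test compound and HCMV-luciferase (1 PFU/cell); reporter luminescence read 72 h later, data normalized against buffer-only and known inhibitor Salinomycin.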
HCV inh – blocks hepatitis C virus; Huh7.5.1 HCVcc-Cre infection, luciferase reporter, 44 h; Potency, µM (highest dose often 41.8 µM), without a hit: at the top dose activity change, negative = inhibition, actives largely listed as inhibitors; 340,000 tested, 3.4% active; AID 651820; further: potency means the concentration at half of the fitted maximal effect
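1,000 cells/well; 4 h culture; + compound; + HCVcc-Cre (~0.5 moi); 44 h; luciferase substrate, RT 15 min; read 15 sec.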
FMDV inh – antivirals against foot and mouth disease virus; FMDV antiviral cell-based qHTS; Potency, µM (series often up to 57.9 µM), inactives show top-dose activity change, negative = inhibition, most hits filed as inhibitors; 410,000 tested, 1.2% active; calls by dose curve; tested in HEK293T cells; further: read-out not given here; potency means the concentration at half of the fitted maximal effect; nearly all actives have a fitted effect of over 45% in size
Giardia FBPA inh – Giardia lamblia aldolase inhibition; A8B2U2; purified Giardia FBPA; Potency, µM (highest dose often 59.6 µM), for the others: at the top dose activity, negative = inhibition, most hits filed as inhibitors; 290,000 tested, 0.71% active; further: potency means the concentration at half of the fitted maximal effect; nearly all actives have a fitted effect of over 55% in size
Target sequence (A8B2U2 whole entry, looked up): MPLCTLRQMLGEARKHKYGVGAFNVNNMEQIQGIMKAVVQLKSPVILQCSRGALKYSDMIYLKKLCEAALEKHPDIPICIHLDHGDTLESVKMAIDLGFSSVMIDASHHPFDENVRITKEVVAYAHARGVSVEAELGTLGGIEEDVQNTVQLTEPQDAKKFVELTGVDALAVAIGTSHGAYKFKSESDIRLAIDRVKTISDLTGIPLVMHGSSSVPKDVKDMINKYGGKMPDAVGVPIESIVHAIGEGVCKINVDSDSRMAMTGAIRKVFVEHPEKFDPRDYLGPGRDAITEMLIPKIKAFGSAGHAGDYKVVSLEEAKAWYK
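40 nM FBPA preincubated 10 min at RT with compound (up to 57.5 uM final), then substrate plus GAPDH/TPI/NAD/arsenate coupling and diaphorase/resazurin added. Fluorescence read after 20 min at RT, 525/598 nm.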
LASV entry inh – inhibitors of Lassa virus binding or cell entry. Lassa virus pseudotype entry inhibition, cell reporter. Potency, µM (series often up to 37.9 µM), without a hit: top-dose activity change, negative = inhibition, actives largely listed as inhibitors. 300,000 tested, 1.2% active. AID 540256; calls by dose curve; tested in HEK293 cells; further: potency means the concentration at half of the fitted maximal effect; nearly all actives have a fitted effect of over 50% in size
Marburg entry inh – inhibitors of Marburg virus binding or cell entry; Marburg virus pseudotyped entry inhibition, cell reporter; Potency, µM (titrated, usually from 37.8 µM), inactives show at the highest dose activity change, negative = inhibition, hits mostly inhibitors; 300,000 tested, 1.8% active; AID 540276; calls by dose curve; tested in HEK293 cells; further: potency means the concentration at half of the fitted maximal effect
* marks the source's active call; other numbers are inactive results; ! = not active in a repeat; [ ] = dose if it differs, or a comment. Most compounds without a hit are left out; they make up all but 8.3% or so of the library. Unless noted, the call rests on the fitted dose curve; in most records, active means well fitted curve in the direction sought with a large enough effect; inconclusive means small, poorly fitted or top-dose-only effect, or another doubt; inactive means no such curve, though single readings can be large; an effect the other way counts as inactive or inconclusive. On the % scale 0 is the no-effect control and ±100 the full control effect.

Results for COc1ccc(OC)c(NC(=O)CN2C(=O)CCc3cc(S(=O)(=O)N4CCCCC4)ccc32)c1 ?
HCMV inh: 21; FMDV inh: -6%; LASV entry inh: inconclusive

How did CC(CCl)OC(C)CCl (centres undefined) do in these assays?
HCMV inh: -74*; HCV inh: 19%; FMDV inh: -19%

What do the screens show for `COc1ccccc1-c1ccnc(-n2ncc(C(=O)NC(C)(C)CO)c2C2CC2)n1`?
FMDV inh: 26%

What do the screens show for `Nc1ccc(N=Nc2ccccc2)c2ccccc12`?
HCMV inh: 35; HCV inh: -16%; FMDV inh: 5%; Giardia FBPA inh: -2%; LASV entry inh: -1%[46.1 µM]; Marburg entry inh: -8%[46.1 µM]

Results for CC(=O)N1c2ccc(S(=O)(=O)NCCC(=O)NCCc3ccc(Cl)cc3)cc2CC1C (centres undefined) ?
HCMV inh: -61*; HCV inh: inconclusive; FMDV inh: -26%; Giardia FBPA inh: 2%

How did Cc1cc(C(=O)Nc2ccc(Cl)cc2)n(-c2ccccc2)n1 do in these assays?
HCMV inh: -14; HCV inh: -2%; FMDV inh: 19%; Giardia FBPA inh: 18%; LASV entry inh: -11%[46.1 µM]; Marburg entry inh: -1%[46.1 µM]

How did Cc1nc2ccc(S(=O)(=O)NCC(=O)NCc3ccc(Cl)cc3)cc2s1 do in these assays?
HCMV inh: -69*!; HCV inh: 0%; FMDV inh: -8%; LASV entry inh: 3%[46.1 µM]; Marburg entry inh: 6%[46.1 µM]

How did O[C@@H]1[C@@H]2c3cc4c(cc3CN3CCC(=C[C@@H]1O)[C@H]23)OCO4 do in these assays?
Giardia FBPA inh: -1%[21.7 µM]

What do the screens show for `Cc1ccc(-n2nc3ccc(N)cc3n2)cc1`?
HCMV inh: 63; HCV inh: inconclusive; FMDV inh: 11%; Giardia FBPA inh: -23%; LASV entry inh: 11µM*; Marburg entry inh: inconclusive

Results for CN(Cc1ccccc1)C(=O)COC(=O)c1ccccc1SCC(=O)N1CCCC1 ?
HCMV inh: -61*; HCV inh: 5%; FMDV inh: -14%; LASV entry inh: 7%; Marburg entry inh: -2%

What do the screens show for `O=C(CSc1nc2c(sc3ccccc32)c(=O)n1CCc1ccccc1)NCc1ccco1`?
HCMV inh: 39; HCV inh: -4%; FMDV inh: 18%; Giardia FBPA inh: 2%; LASV entry inh: 6%; Marburg entry inh: inconclusive

Results for CCOC(=O)C(CC)(CC)C(=O)/C=C/c1cccc(Br)c1 ?
HCMV inh: -75*; HCV inh: inconclusive; FMDV inh: 22µM*; LASV entry inh: inconclusive; Marburg entry inh: inconclusive

What do the screens show for `COc1ccccc1CNC(=S)NC1CCCCC1`?
HCMV inh: -74*; HCV inh: -27%; FMDV inh: -5%; Giardia FBPA inh: -5%; LASV entry inh: 8.9µM*; Marburg entry inh: inconclusive

What do the screens show for `CS(=O)(=O)N(CC(=O)NCCSc1ccccc1)c1cc(C(F)(F)F)ccc1Cl`?
HCMV inh: 4; FMDV inh: 13%; LASV entry inh: 7%[46.1 µM]; Marburg entry inh: -18%[46.1 µM]

What do the screens show for `Cc1ccc(NC(=O)c2cc3c(s2)CCCC3)cc1S(=O)(=O)Nc1ccccc1Cl`?
HCMV inh: -82*; HCV inh: inconclusive; FMDV inh: -18%; Giardia FBPA inh: 2%; LASV entry inh: 11µM*; Marburg entry inh: inconclusive

Results for COc1ccc(-c2nc3c4ccccc4ccn3c2CN2CCCCC2)cc1OC ?
HCMV inh: 1; HCV inh: 11µM*; FMDV inh: 13%; Giardia FBPA inh: -20%

How did COc1ccc(NC(=O)c2c(-c3ccccc3)c(-c3ccccc3)nn(C)c2=O)c(OC)c1 do in these assays?
HCMV inh: -8; FMDV inh: -23%; LASV entry inh: -2%[46.1 µM]; Marburg entry inh: inconclusive

Results for CCCN1CCN(CCCNC(=O)c2cnn(-c3ccc(F)cc3)c2-n2cccc2)CC1 ?
HCMV inh: -10; FMDV inh: 25%; LASV entry inh: -3%[46.1 µM]
